The values that follow come from PubChem BioAssay (EPA / NIEHS).

Read-out in assay [1]: C-C motif chemokine 2 (Homo sapiens) (UniProt P13500)
Kind of assay: BSK_KF3CT_MCP1: BioMAP Diversity Plus: KF3CT Assay for Monocyte Chemoattractant Protein 1 (MCP1/CCL2) Biomarker Activity (AID 2283073). Conditions: primary human keratinocytes with fibroblasts; actives raise or lower the signal. The gist of the method: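 Keratinocytes and foreskin fibroblasts were co-cultured, dosed with chemical, and sampled 24 h later. MCP-1 was quantified by ELISA, and the endpoint was analyzed with bidirectional fitting using DMSO as negative control.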

Read-out in assay [2]: Matrix Metallopeptidase 9 (MMP9), MMP9 (gene 4318)
Kind of assay: BSK_KF3CT_MMP9: BioMAP Diversity Plus: KF3CT Assay for Matrix Metallopeptidase 9 (MMP9) Biomarker Activity (AID 2283074).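 On AC50: MMP9 protein level quantified by ELISA in the co-culture.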 Conditions: primary human keratinocytes with fibroblasts; actives raise or lower the signal. An outline of the steps: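 Keratinocyte plus foreskin fibroblast human primary skin co-culture was dosed with chemical and MMP-9 was quantified by ELISA 24 h later. Bidirectional curve fitting used DMSO as negative control and activity baseline.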

Read-out in assay [3]: urokinase plasminogen activator (uPA), PLAU (gene 5328)
Briefly: BSK_KF3CT_uPA: BioMAP Diversity Plus: KF3CT Assay for urokinase plasminogen activator (uPA) Biomarker Activity (AID 2283075). Conditions: primary human keratinocytes with fibroblasts; actives raise or lower the signal. The gist of the method:
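Human keratinocyte plus foreskin fibroblast primary co-culture exposed to chemical for 24 h. uPA levels were quantified by ELISA, and activity was fitted bidirectionally against a DMSO negative-control baseline.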

Read-out in assay [4]: CD40, CD40 (gene 958)
Kind of assay: BSK_LPS_CD40: BioMAP Diversity Plus: LPS Assay for CD40 Biomarker Activity (AID 2283076). Conditions: primary human HUVEC with PBMC; actives raise or lower the signal. The gist of the method:
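CD40 signal, measured by ELISA, is fitted in both directions relative to DMSO vehicle. The system is an LPS-driven human vascular primary co-culture of endothelial cells and PBMC, sampled 24 h after compound addition.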

Read-out in assay [5]: E-selectin (Homo sapiens) (UniProt P16581)
Briefly: BSK_LPS_Eselectin: BioMAP Diversity Plus: LPS Assay for Eselectin Biomarker Activity (AID 2283077). Conditions: primary human HUVEC with PBMC; actives raise or lower the signal. An outline of the steps: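 Signal of E-selectin, detected by ELISA, served as the endpoint; cells were umbilical vein endothelium with PBMC, read 24 h after treatment. DMSO defined baseline, and both increases and decreases were fitted.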

Read-out in assay [6]: Interleukin-8 (IL8), CXCL8 (gene 3576)
Briefly: BSK_LPS_IL8: BioMAP Diversity Plus: LPS Assay for Interleukin-8 (IL8) Biomarker Activity (AID 2283078). The settings on record: primary human HUVEC with PBMC; actives raise or lower the signal. An outline of the steps: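 Endothelial cells and PBMC from human donors are co-cultured, treated with chemicals and LPS, then assayed for IL-8 by ELISA after 24 h. Parallel SRB staining (0.1% SRB after 10% TCA fixation, 560 nm) flags cytotoxicity.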

A short description of assay [7]: BSK_LPS_SRB: Viability Assessment in the BioMAP Diversity Plus: LPS Assay (AID 2283079).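 Further: total protein by sulforhodamine B absorbance as a cytotoxicity measure; measured one day after compound addition.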 The settings on record: primary human HUVEC with PBMC. An outline of the steps:
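Overt cytotoxicity was gauged by sulforhodamine B total-protein staining in a primary human vascular endothelial and mononuclear cell co-culture 24 h post-dosing. Activity was fitted in both directions relative to DMSO.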

Read-out in assay [8]: Interleukin-1 alpha (IL1a), IL1A (gene 3552)
Briefly: BSK_LPS_IL1a: BioMAP Diversity Plus: LPS Assay for Interleukin-1 alpha (IL1a) Biomarker Activity (AID 2283080). Conditions: primary human HUVEC with PBMC; actives raise or lower the signal. The gist of the method: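 Measured: IL-1 alpha via ELISA at 24 h in LPS-activated human umbilical vein endothelium–PBMC co-culture. Baseline: DMSO, bidirectional fitting.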

Read-out in assay [9]: Monocyte Chemoattractant Protein-1 (MCP1), CCL2 (gene 6347)
Briefly: BSK_LPS_MCP1: BioMAP Diversity Plus: LPS Assay for Monocyte Chemoattractant Protein-1 (MCP1) Biomarker Activity (AID 2283081).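 On AC50: secreted MCP-1 protein quantified by ELISA in culture supernatant.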 Conditions: primary human HUVEC with PBMC; actives raise or lower the signal. The gist of the method:
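LPS-stimulated HUVEC/PBMC co-culture; chemical, 24 h; MCP-1 by ELISA; bidirectional fit vs DMSO; cytotoxicity via SRB (0.1% stain, 10% TCA fix, 560 nm) in parallel wells.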

A short description of assay [10]: BSK_LPS_PGE2: BioMAP Diversity Plus: LPS Assay for Prostaglandin E2 (PGE2) Biomarker Activity (AID 2283082).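 On AC50: secreted prostaglandin E2 measured by ELISA in LPS-stimulated co-culture.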 Conditions: primary human HUVEC with PBMC; actives raise or lower the signal. An outline of the steps: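 LPS-activated HUVEC/PBMC co-culture; cmpd dosed, 24 h; PGE2 by ELISA; bidirectional fit vs DMSO; SRB (0.1%, TCA-fixed, 560 nm) in parallel plates for overt cytotox.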

Read-out in assay [11]: Macrophage colony-stimulating factor (MCSF), CSF1 (gene 1435)
Kind of assay: BSK_LPS_MCSF: BioMAP Diversity Plus: LPS Assay for Macrophage colony-stimulating factor (MCSF) Biomarker Activity (AID 2283083). Conditions: primary human HUVEC with PBMC; actives raise or lower the signal. The gist of the method:
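Compound is added to a human vascular primary co-culture of umbilical vein endothelium and blood mononuclear cells. After 24 h, M-CSF is quantified by ELISA. Signal changes are fitted in both directions against DMSO.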

Read-out in assay [12]: Tumor necrosis factor (Homo sapiens) (UniProt P01375)
Kind of assay: BSK_LPS_TNFa: BioMAP Diversity Plus: LPS Assay for Tumour Necrosis Factor alpha (TNFa) Biomarker Activity (AID 2283085). The settings on record: primary human HUVEC with PBMC; actives raise or lower the signal. An outline of the steps: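 Read-out is ELISA of TNFa in primary human endothelial cell–PBMC co-cultures at 24 h after compound. Activity in either direction was fitted against DMSO.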

Read-out in assay [13]: Vascular cell adhesion molecule 1 (VCAM1), VCAM1 (gene 7412)
Briefly: BSK_LPS_VCAM1: BioMAP Diversity Plus: LPS Assay for Vascular cell adhesion molecule 1 (VCAM1) Biomarker Activity (AID 2283086). The settings on record: primary human HUVEC with PBMC; actives raise or lower the signal. The gist of the method:
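HUVEC + PBMC co-culture, LPS system; compound 24 h; VCAM-1 by ELISA; bidirectional fit vs DMSO control; parallel SRB (0.1%, TCA-fixed, 560 nm) for cytotoxicity.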

Read-out in another assay: CD38, CD38 (gene 952)
Kind of assay: BSK_SAg_CD38: BioMAP Diversity Plus: SAg Assay for CD38 Biomarker Activity (AID 2283087). Conditions: primary human HUVEC with PBMC; actives raise or lower the signal. The gist of the method:
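Human HUVEC plus PBMC co-culture stimulated with superantigen; CD38 measured by ELISA 24 h after chemical dosing. Fluorescence read-out, bidirectional fit against DMSO; cytotoxicity tracked in parallel by SRB and Alamar Blue.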

Read-out in assay [14]: CD40, CD40 (gene 958)
Kind of assay: BSK_SAg_CD40: BioMAP Diversity Plus: SAg Assay for CD40 Biomarker Activity (AID 2283088). The settings on record: primary human HUVEC with PBMC; actives raise or lower the signal. The gist of the method: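 Fluorescence ELISA read-out of CD40 from umbilical vein endothelium plus peripheral blood mononuclear cells, sampled 24 h after dosing. Values come from bidirectional curve fitting with DMSO as baseline.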

Read-out in another assay: CD69, CD69 (gene 969)
Briefly: BSK_SAg_CD69: BioMAP Diversity Plus: SAg Assay for CD69 Biomarker Activity (AID 2283089).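 On AC50: cell surface CD69 protein quantified by ELISA with fluorescence detection.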 The settings on record: primary human HUVEC with PBMC; actives raise or lower the signal. An outline of the steps: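 HUVEC co-cultured with PBMC were dosed with chemical, and CD69 was measured by ELISA with fluorescence read-out 24 h later. Bidirectional curve fitting used DMSO as negative control and activity baseline.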

Read-out in assay [15]: Monocyte Chemoattractant Protein-1 (MCP1), CCL2 (gene 6347)
Briefly: BSK_SAg_MCP1: BioMAP Diversity Plus: SAg Assay for Monocyte Chemoattractant Protein-1 (MCP1) Biomarker Activity (AID 2283090). The settings on record: primary human HUVEC with PBMC; actives raise or lower the signal. The gist of the method:
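MCP-1 levels in the endothelial–PBMC SAg co-culture were quantified by ELISA at 24 h post-dosing; both increases and decreases versus DMSO scored. Cytotoxicity monitored by SRB total protein in parallel cultures.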

Read-out in assay [16]: E-selectin (Homo sapiens) (UniProt P16581)
Briefly: BSK_SAg_Eselectin: BioMAP Diversity Plus: SAg Assay for Eselectin Biomarker Activity (AID 2283091). Conditions: primary human HUVEC with PBMC; actives raise or lower the signal. The gist of the method:
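Primary human endothelial cells and peripheral blood mononuclear cells were co-cultured and exposed to chemical for 24 hours. E-selectin levels were then quantified by ELISA, with bidirectional curve fitting normalised to DMSO controls.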

Read-out in assay [17]: Monokine induced gamma interferon (MIG), CXCL9 (gene 4283)
Briefly: BSK_SAg_MIG: BioMAP Diversity Plus: SAg Assay for Monokine induced gamma interferon (MIG) Biomarker Activity (AID 2283092). The settings on record: primary human HUVEC with PBMC; actives raise or lower the signal. An outline of the steps: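 HUVEC plus human PBMC co-culture, chemicals dosed and MIG (CXCL9) quantified by ELISA at 24 h. Bidirectional curve fitting against DMSO as negative control and baseline, so both gain and loss of signal count as activity.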

The source made the active and inactive calls. How the source made its calls: active means hit-call score of the fitted dose curve at least 0.9, where 1 is the maximum; inactive means score below 0.9.

Chain of Tumor necrosis factor (Homo sapiens) (P01375 whole entry, looked up): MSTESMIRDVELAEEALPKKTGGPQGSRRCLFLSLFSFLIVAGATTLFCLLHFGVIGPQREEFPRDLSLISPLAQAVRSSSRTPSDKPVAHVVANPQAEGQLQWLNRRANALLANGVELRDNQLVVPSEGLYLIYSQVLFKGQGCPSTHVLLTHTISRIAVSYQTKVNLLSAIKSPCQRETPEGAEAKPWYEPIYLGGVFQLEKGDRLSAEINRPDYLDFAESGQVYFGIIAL
Chain of E-selectin (Homo sapiens) (P16581 whole entry, looked up): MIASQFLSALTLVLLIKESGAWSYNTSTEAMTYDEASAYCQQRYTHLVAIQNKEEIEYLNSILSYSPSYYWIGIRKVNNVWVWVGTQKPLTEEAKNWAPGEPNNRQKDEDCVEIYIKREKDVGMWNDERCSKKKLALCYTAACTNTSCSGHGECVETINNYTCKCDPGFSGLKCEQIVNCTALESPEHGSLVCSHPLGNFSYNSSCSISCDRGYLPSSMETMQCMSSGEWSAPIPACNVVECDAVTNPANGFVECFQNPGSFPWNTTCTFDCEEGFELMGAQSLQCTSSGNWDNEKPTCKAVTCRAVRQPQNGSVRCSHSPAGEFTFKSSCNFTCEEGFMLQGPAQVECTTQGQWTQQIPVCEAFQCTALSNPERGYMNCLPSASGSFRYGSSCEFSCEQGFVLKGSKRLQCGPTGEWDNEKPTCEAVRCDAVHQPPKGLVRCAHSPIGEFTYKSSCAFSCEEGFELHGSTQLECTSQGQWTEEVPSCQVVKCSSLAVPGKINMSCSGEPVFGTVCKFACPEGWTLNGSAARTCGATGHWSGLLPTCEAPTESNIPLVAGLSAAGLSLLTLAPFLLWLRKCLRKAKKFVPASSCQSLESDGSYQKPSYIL

For the molecule `CCCCC=O`, the outcome in [1] was “inactive”; in assay [2] it was “inactive”; in [3], “inactive”; with CD40, CD40 (gene 958) [4], “inactive”; in [5] it was “inactive”; in [6], “inactive”. For the same molecule, the result in [7], in assay [8], in assay [9], in assay [10], in [11] and in assay [12] was inactive. The outcome was “inactive” in assay [13]; “inactive” with CD38, CD38 (gene 952); “inactive” with CD40, CD40 (gene 958) [14]; “inactive” in the assay with CD69, CD69 (gene 969); “inactive” in assay [15]; “inactive” in assay [16].
Turning to `Cc1[nH]nc2c1N=C(c1ccccc1Cl)c1cc([N+](=O)[O-])ccc1N2`, the outcome in assay [1] and in assay [3] was inactive. In addition, the AC50 (commonly the midpoint of the concentration-response curve, whichever way the signal moves) in [2] was 4.48 µM (active); with CD40, CD40 (gene 958) [4], 4.82 µM (active); in [5], 6.04 µM (active); in assay [6] it was 7.23 µM (active); in assay [7], 2.08 µM (active); in assay [8], 4.2 µM (active). In addition, the AC50 in assay [9] was 5.17 µM (active); in [10], 2.36 µM (active); in assay [11] it was 3.38 µM (active); in assay [12], 4.86 µM (active); in [13], 3.99 µM (active); with CD38, CD38 (gene 952), 5.77 µM (active). In addition, the AC50 with CD40, CD40 (gene 958) [14] is 4.7 µM (active); in the assay with CD69, CD69 (gene 969), 3.81 µM (active); in assay [15], 3.44 µM (active); in assay [16], 4.48 µM (active).
As to `CCCCCCCCCCCCCCC`, the outcome in assay [1] is “inactive”; in assay [2], “inactive”; in assay [3], “inactive”; in the assay with CD40, CD40 (gene 958) [4], “inactive”; in [5], “inactive”; in assay [6], “inactive”. Also, the outcome in assay [7], in assay [8], in [9], in [10], in assay [11] and in [12] was inactive. Besides, the outcome was “inactive” in assay [13]; “inactive” in the assay with CD38, CD38 (gene 952); “inactive” in the assay with CD40, CD40 (gene 958) [14]; “inactive” with CD69, CD69 (gene 969); “inactive” in assay [15]; “inactive” in assay [16]. In addition, in [17], the result was inactive.
In the case of `CC1=NN(c2ccccc2)C(=O)C1`, the outcome was “inactive” in [1]; “inactive” in assay [2]; “inactive” in [3]; “inactive” with CD40, CD40 (gene 958) [4]; “inactive” in assay [5]; “inactive” in assay [6]. In addition, the outcome in assay [7], in [8], in assay [9], in [10], in assay [11] and in assay [12] was inactive. Moreover, the outcome in assay [13] is “inactive”; with CD38, CD38 (gene 952), “inactive”; in the assay with CD40, CD40 (gene 958) [14], “inactive”; with CD69, CD69 (gene 969) it was “inactive”; in assay [15] it was “inactive”; in assay [16], “inactive”. For the same molecule, the outcome in assay [17] was inactive.
